According to PubChem BioAssay (Tox21):
Inconclusive results are not listed. Entries that show only a call come without a potency. Values without a mark were called inactive. The source made the active and inactive calls. Calls come from the whole dose curve; as a rule, active = well fitted activation curve with a large enough effect in the repeat runs; inconclusive = weak or mixed curves; inactive = flat fitted curve, though single readings scatter.

Assay: A CellTox Green Cytotoxicity Assay to monitor cytotoxicity in HepG2 cells - 24 hour (AID 1224878); note: nearly all actives have a fitted effect of over 45% in size
Conditions: CellTox Green fluorescence; series mostly up to 76.8 µM
Description: National Center for Advancing Translational Sciences [NCATS]
NIH Chemical Genomics Center [NCGC]
U.S. Environmental Protection Agency [EPA]
National Institutes of Environmental Health Sciences [NIEHS]
National Toxicology Program [NTP]
Cell-based models are critical for drug discovery. Determining the natural cytotoxic effects resulting from test compounds is an essential research activity. A CellTox Green Cytotoxicity Assay to monitor cytotoxicity in real time of continues cell culture during 40 hours of the compound treatment was used to screen Tox21 10K library compounds in HepG2 cells. CellTox Green Cytotoxicity Assay is a nonlytic, homogeneous, biofluorescent method to measure cytotoxicity in cell culture after experimental manipulation. The assay system uses a proprietary asymmetric cyanine dye that is excluded from viable cells but preferentially stains the dead cell's DNA. […] Viable cells produce no appreciable increases in fluorescence. Therefore, the fluorescence signal produced by the binding interaction with dead cell DNA is proportional to cytotoxicity.
The mixture of HepG2 cell suspension and reagents were dispensed at 600cells/6 ul/well in 1536-well tissue culture treated black solid bottom plates using a Multidrop dispenser. After the assay plates were incubated at a 37 C/5% CO2 incubator for 5 hours, 23 nL of compounds dissolved in DMSO, positive and negative controls was transferred to the assay plate by a pintool work station. The plates were incubated at 37 C for 40 hours. The fluorescence intensity were measured at 0h, 8h, 16h, 24h, 32h and 40h time points using ViewLux plate reader during compound treatment.
For `O=S(=O)(O)CC(O)CCl` (stereo not given), the Potency was “inactive”.
With `O=CN1CCCCC1` the Potency was “inactive”.
For `CCCC(=O)OC`, the Potency was “inactive”.
For `O=C1CC2(CCCC2)CC(=O)N1CCNCC1COc2ccccc2O1` (stereo not given), the Potency was “inactive”.
For `CC(=O)Nc1ccc(S(=O)(=O)Nc2cc(C)on2)cc1`, the Potency was “inactive”.
In the case of `N[C@H]1C(O)O[C@H](CO)[C@@H](O)[C@@H]1O` (stereo not given in full), the Potency is reported as “inactive”.
In the case of `CC1(C)CC(N)CC(C)(C)N1`, the Potency is reported as “inactive”.
With `Cc1cccc(N)n1` the Potency was “inactive”.
With `COc1cc(C(=O)NC2CCCNC2)cc(OC)c1OC` (stereo not given) the Potency was “inactive”.
For `COc1cc(NS(=O)(=O)c2ccc(N)cc2)ncn1`, the Potency was “inactive”.
In the case of `CO/N=C(\C(=O)O)c1csc(NC(=O)CCl)n1`, the Potency is reported as “inactive”.
With `C[C@]12C=CC(=O)C=C1[C@@H](F)C[C@@H]1[C@@H]2[C@@H](O)C[C@@]2(C)[C@H]1CC[C@]2(O)C(=O)CO` the Potency was “inactive”.
For `CC(O)CCCCn1c(=O)c2c(ncn2C)n(C)c1=O` (stereo not given), the Potency was “inactive”.
In the case of `Cc1ccc(O)c([N+](=O)[O-])c1`, the Potency is reported as “inactive”.
In the case of `Clc1ccc2c(c1)Nc1ccccc1S2`, the Potency is reported as “inactive”.
For `CNC(C)=O`, the Potency was “inactive”.
In the case of `C=C(C)C(=O)OCCCC`, the Potency is reported as “inactive”.
For `CCc1ncc(C)[nH]1`, the Potency was “inactive”.
For `Cc1cc(C)c(C)c(C)c1`, the Potency was “inactive”.
With `O=S(=O)(O)c1cc(I)c(O)c2ncccc12` the Potency was “inactive”.
For `CC1(C)S[C@@H]2[C@H](NC(=O)Cc3ccccc3)C(=O)N2[C@H]1C(=O)O` (tested in a mixture with another compound), the Potency was “inactive”.
For `CC(CN1CC(=O)NC(=O)C1)N1CC(=O)NC(=O)C1` (stereo not given), the Potency was “inactive”.
In the case of `O=C1CCCc2c(O)cccc21`, the Potency is reported as “inactive”.
In the case of `C=CC(=O)OCCOCCOCC`, the Potency is reported as “inactive”.
With `COC(C)(C)CC(C)=O` the Potency was “inactive”.
`c1cc2ccc3ccc4ccc5cccc6c(c1)c2c3c4c56` gave a cytotoxicity of -19.8% [at 2.72 µM].
For `CCN(CC)CC(=O)Oc1ccc(NC(C)=O)cc1`, the Potency was “inactive”.
With `CC(C)(C)C(=O)CC(=O)C(C)(C)C` the Potency was “inactive”.
With `COc1ccc2cc(CCC(C)=O)ccc2c1` the Potency was “inactive”.
For `CCOC(=O)c1ccc(N(C)C)cc1`, the Potency was “inactive”.
In the case of `C=C(C)C(=O)OCCOC1CC2CC1C1C=CCC21` (stereo not given), the Potency is reported as “inactive”.
With `O=P(O)(O)C(O)(Cc1cccnc1)P(=O)(O)O` the Potency was “inactive”.
With `CCC(C)(C)C` the Potency was “inactive”.
In the case of `O=C(CCBr)N1CCN(C(=O)CCBr)CC1`, the Potency is reported as “inactive”.
For `O=c1[nH]c(=O)c2cn[nH]c2[nH]1`, the Potency was “inactive”.
In the case of `CC(C)C(C)C`, the Potency is reported as “inactive”.
For `CCOc1ccccc1OCCN[C@H](C)Cc1ccc(OC)c(S(N)(=O)=O)c1`, the Potency was “inactive”.
With `CC(C)C(=O)Nc1cccc(C2CN3CCSC3=N2)c1` (stereo not given) the Potency was “inactive”.
With `CCCCCCCCCCCCCCCC(=O)OC` the cytotoxicity was -19.7% [at 15.8 µM].
With `CCc1ccc(CC)cc1` the Potency was “inactive”.
